Experimental findings from PubChem BioAssay (Tox21) are described below.

The structures appear in SMILES notation. Results filed as inconclusive are left out. Active and inactive are the calls of the source. The call rests on the fitted dose curve; in most records, active means well fitted inhibition curve with a large enough effect in the repeat runs; inconclusive means weak or mixed curves; inactive means no such curve, though single readings can be large or run the other way.
On the % scale 0 is the no-effect control and ±100 the full control effect; potency means the concentration at half of the fitted maximal effect.

Sequence of Cytochrome P450 2C9 (Homo sapiens) (P11712 whole entry, looked up): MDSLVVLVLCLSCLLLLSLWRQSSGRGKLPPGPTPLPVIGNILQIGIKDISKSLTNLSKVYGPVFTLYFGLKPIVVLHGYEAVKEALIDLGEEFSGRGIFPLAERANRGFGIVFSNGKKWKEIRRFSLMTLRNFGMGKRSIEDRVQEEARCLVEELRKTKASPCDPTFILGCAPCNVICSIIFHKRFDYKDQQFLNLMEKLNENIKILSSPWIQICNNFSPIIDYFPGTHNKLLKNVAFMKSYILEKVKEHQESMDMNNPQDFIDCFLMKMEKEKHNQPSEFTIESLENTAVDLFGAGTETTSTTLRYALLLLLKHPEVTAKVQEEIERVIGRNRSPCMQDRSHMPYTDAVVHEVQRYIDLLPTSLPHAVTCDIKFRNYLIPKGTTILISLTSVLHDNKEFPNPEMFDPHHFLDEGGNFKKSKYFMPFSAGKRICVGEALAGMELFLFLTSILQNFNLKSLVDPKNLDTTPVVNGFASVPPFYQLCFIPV

In one assay the target is Cytochrome P450 2C19 (Homo sapiens) (UniProt P33261). Kind of assay: Cytochrome P450 Family 2 Subfamily C Member 19 (CYP2C19) small molecule antagonists: luciferase reporter qHTS assay (AID 1671197). Further: nearly all actives have a fitted effect of over 65% in size. To be noted: P450-Glo CYP2C19 enzyme, luciferin luminescence, 1 h; series mostly up to 115 µM; activity change, negative = inhibition: at the top concentration. In short, it runs like this: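 P450-Glo CYP2C19 screening system; proluciferin substrate; DMSO compound stocks; 10 min RT preincubation; NADPH regeneration, 1 h at 37C; luciferin detection reagent, 20 min RT; luminescence as RLU.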
Sequence of Cytochrome P450 2C19 (Homo sapiens) (P33261 whole entry, looked up): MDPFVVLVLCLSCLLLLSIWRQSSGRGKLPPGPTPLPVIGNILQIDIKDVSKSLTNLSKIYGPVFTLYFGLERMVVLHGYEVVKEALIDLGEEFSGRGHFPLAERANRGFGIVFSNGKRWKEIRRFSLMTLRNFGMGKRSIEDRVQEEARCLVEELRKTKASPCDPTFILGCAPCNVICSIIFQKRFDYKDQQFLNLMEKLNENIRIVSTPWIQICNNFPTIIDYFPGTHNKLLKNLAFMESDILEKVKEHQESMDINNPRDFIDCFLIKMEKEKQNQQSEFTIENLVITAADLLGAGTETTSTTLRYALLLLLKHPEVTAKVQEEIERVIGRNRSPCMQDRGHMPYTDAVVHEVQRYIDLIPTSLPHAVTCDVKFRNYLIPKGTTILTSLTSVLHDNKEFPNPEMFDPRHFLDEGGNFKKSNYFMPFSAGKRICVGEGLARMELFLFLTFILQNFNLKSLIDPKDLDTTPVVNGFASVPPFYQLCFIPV
In the case of `O=C1[C@H](CC[C@H](O)c2ccc(F)cc2)[C@@H](c2ccc(O)cc2)N1c1ccc(F)cc1`, the Potency was 2.75 µM (active). Regarding `Cn1c(=O)c2c(ncn2CC(O)CO)n(C)c1=O` (stereo not given), the “activity change, negative = inhibition” value was -7.76% [at 52.9 µM] (inactive). The same measure, in the same setting: for `CN(c1nccc(=O)[nH]1)C1CCN(c2nc3ccccc3n2Cc2ccc(F)cc2)CC1` the value was -22% [at 52.9 µM] (inactive). Turning to `CCOC(=O)C1=C(C)NC(C)=C(C(=O)OC)C1c1cccc([N+](=O)[O-])c1` (stereo not given), the Potency was 1.55 µM (active).

Regarding `CC(C)(C)C(=O)OCOP(=O)(COCCn1cnc2c(N)ncnc21)OCOC(=O)C(C)(C)C`, the “activity change, negative = inhibition” value was -0.469% [at 52.9 µM] (inactive). Still for that read-out and setting: for `NCc1ccccc1` the value was -7.32% (inactive). Regarding `CCCCCCc1ccc(N)cc1`, the Potency was 3.56 µM (active). For the molecule `COC(=O)CSc1cc(N=c2sc(=O)n3n2CCCC3)c(F)cc1Cl`, the Potency was 31.7 µM (active).

Turning to `CC(C)c1ccccc1C(C)C`, the Potency is 39.9 µM (active). On the same count and under the same terms, for `CCOC(=O)[C@H](CCc1ccccc1)N[C@H]1CCc2ccccc2N(CC(=O)O)C1=O` the value was 6.92 µM (active). `N#Cc1cc2ccccc2c2ccccc12`: the Potency is 35.8 µM (active). Still for that read-out and setting: for `O=C(O)C(c1ccc(Cl)cc1)c1ccc(Cl)cc1` the value was 28.3 µM (active). On to `Cc1nc2ccccc2n1Cc1ccc(Cl)cc1`, for which the Potency is 3.09 µM (active).

For `Nc1nc(N)c2nc(CNc3ccc(C(=O)N[C@@H](CCC(=O)O)C(=O)O)cc3)cnc2n1`, the “activity change, negative = inhibition” value is -5.87% (inactive). On the same count and under the same terms, for `Nc1nc(N)c(-c2ccccc2)s1` the value was 34.7% [at 52.9 µM] (inactive).

Regarding `Cc1cc(CC(=O)O)c(C)n1-c1ccc(Cl)cc1`, the Potency is 7.76 µM (active). Take `CC(=O)O[C@H]1C[C@@H]2CC[C@@H]3[C@H](CC[C@@]4(C)[C@H]3C[C@H]([N+]3(C)CCCCC3)[C@@H]4OC(C)=O)[C@@]2(C)C[C@@H]1N1CCCCC1`: the “activity change, negative = inhibition” value was -1.92% [at 52.9 µM] (inactive). Take `CCOc1ccc2[nH]cc(C(=O)NCc3ccccc3)c(=O)c2n1`: the Potency is 79.6 µM (active).

Turning to `C#CCOC(=O)[C@@H](C)Oc1ccc(Oc2ncc(Cl)cc2F)cc1`, the Potency was 17.7 µM (active).

Take `O=C(Nc1ccccc1)OCC(CN1CCCCC1)OC(=O)Nc1ccccc1` (stereo not given): the Potency was 8.71 µM (active).

`CCCCCOC(=O)c1ccc(O)cc1`: the Potency is 28.6 µM (active). As for `Cc1ccc2c(ccc3ccccc32)c1`, the Potency was 35.7 µM (active). Same read-out and setting: for `Cc1c(Cn2ccnc2)c2ccccc2n1CCC(=O)O` the value was 34.7 µM (active).

As to `COc1ccc([C@@H]2Sc3ccccc3N(CCN(C)C)C(=O)[C@@H]2OC(C)=O)cc1`, the “activity change, negative = inhibition” value is 7.62% [at 52.9 µM] (inactive). Same read-out and setting: for `C=CC[N+]1([C@H]2C[C@H]3[C@@H]4CC[C@H]5C[C@H](OC(C)=O)[C@@H](N6CCCCC6)C[C@]5(C)[C@H]4CC[C@]3(C)[C@H]2OC(=O)CC)CCCCC1` the value was 36.2% [at 52.9 µM] (inactive); for `CCCC[C@H]1CN(CC2CCOCC2)C(=O)OC12CCN(C1(C)CCN(C(=O)c3c(C)ncnc3C)CC1)CC2`, -14.3% (inactive). On the same count and under the same terms, under `O=C1CCCCCO1` stands 21.6% (inactive). `O=S1(=O)c2cccc3cccc(c23)N1CCCN1CCN(c2ccc(F)cc2)CC1`: the Potency was 24.5 µM (active). Same read-out and setting: under `O=C(c1ccc(O)cc1)c1ccc(O)cc1` stands 39.9 µM (active). As for `C[C@@H](C1=C(CCN(C)C)Cc2ccccc21)c1ccccn1`, the “activity change, negative = inhibition” value was -8.91% [at 52.9 µM] (inactive). For the molecule `c1ccc(OCc2ccc(CCCN3CCOCC3)cc2)cc1`, the Potency was 38.9 µM (active). As for `CCN(CC)CCNC(C(=O)OCCC(C)C)c1ccccc1` (stereo not given), the “activity change, negative = inhibition” value is -10.4% [at 52.9 µM] (inactive). In the case of `O=[N+]([O-])c1cc[n+]([O-])cc1`, the Potency is 35.6 µM (active). Still for that read-out and setting: under `CCCCOC(=O)c1ccccc1C(=O)OCC(CC)CCCC` (stereo not given) stands 6.33 µM (active). For the molecule `CC(C)(C)C1CCCCC1O` (stereo not given), the “activity change, negative = inhibition” value is 32.6% (inactive). Regarding `COc1ccc2[nH]c(S(=O)Cc3ncc(C)c(OC)c3C)nc2n1` (stereo not given), the Potency is 34.7 µM (active). On the same count and under the same terms, for `CC(=O)c1c(C)c([N+](=O)[O-])c(C(C)(C)C)c([N+](=O)[O-])c1C` the value was 31.7 µM (active).

Take `O=C(CCN1CCN2CCCC2C1)N1c2ccccc2Sc2ccc(Cl)cc21` (stereo not given): the activity change, negative = inhibition was -4.46% [at 23.6 µM] (inactive).

For the next assay, the target named is Cytochrome P450 2C9 (Homo sapiens) (UniProt P11712). Kind of assay: Cytochrome P450 Family 2 Subfamily C Member 9 (CYP2C9) small molecule antagonists: luciferase reporter qHTS assay (AID 1671198). Further: nearly all actives have a fitted effect of over 50% in size. To be noted: P450-Glo CYP2C9 enzyme assay, luciferin luminescence; series mostly up to 115 µM; activity change, negative = inhibition: at the top concentration. A digest of the protocol:
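Enzyme-substrate mix preincubated with compound 10 min at room temperature; reaction started with NADPH regeneration solution, 1 h 37C. Luminescent luciferin product read after 20 min detection reagent.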
In the case of `O=C1[C@H](CC[C@H](O)c2ccc(F)cc2)[C@@H](c2ccc(O)cc2)N1c1ccc(F)cc1`, the Potency was 8.71 µM (active). As for `Cn1c(=O)c2c(ncn2CC(O)CO)n(C)c1=O` (stereo not given), the “activity change, negative = inhibition” value was 14.2% [at 53 µM] (inactive). Take `CCOC(=O)C1=C(C)NC(C)=C(C(=O)OC)C1c1cccc([N+](=O)[O-])c1` (stereo not given): the Potency was 0.977 µM (active). In the case of `CC(C)(C)C(=O)OCOP(=O)(COCCn1cnc2c(N)ncnc21)OCOC(=O)C(C)(C)C`, the “activity change, negative = inhibition” value was -7.77% [at 53 µM] (inactive). `NCc1ccccc1`: the “activity change, negative = inhibition” value is -12.6% (inactive). Turning to `CCCCCCc1ccc(N)cc1`, the Potency is 17.8 µM (active). Same read-out and setting: for `COC(=O)CSc1cc(N=c2sc(=O)n3n2CCCC3)c(F)cc1Cl` the value was 8.94 µM (active); for `CC(C)c1ccccc1C(C)C`, 39.9 µM (active); for `CCOC(=O)[C@H](CCc1ccccc1)N[C@H]1CCc2ccccc2N(CC(=O)O)C1=O`, 8.71 µM (active). The same measure, in the same setting: under `N#Cc1cc2ccccc2c2ccccc12` stands 35.8 µM (active); under `O=C(O)C(c1ccc(Cl)cc1)c1ccc(Cl)cc1`, 15.9 µM (active). On the same count and under the same terms, under `Cc1nc2ccccc2n1Cc1ccc(Cl)cc1` stands 13.8 µM (active). With `Nc1nc(N)c2nc(CNc3ccc(C(=O)N[C@@H](CCC(=O)O)C(=O)O)cc3)cnc2n1`, the “activity change, negative = inhibition” value was -13.3% (inactive). `Nc1nc(N)c(-c2ccccc2)s1`: the “activity change, negative = inhibition” value is -12.6% [at 53 µM] (inactive). As for `Cc1cc(CC(=O)O)c(C)n1-c1ccc(Cl)cc1`, the Potency is 15.5 µM (active).

Regarding `CC(=O)O[C@H]1C[C@@H]2CC[C@@H]3[C@H](CC[C@@]4(C)[C@H]3C[C@H]([N+]3(C)CCCCC3)[C@@H]4OC(C)=O)[C@@]2(C)C[C@@H]1N1CCCCC1`, the “activity change, negative = inhibition” value was -2.45% [at 53 µM] (inactive). For `CCOc1ccc2[nH]cc(C(=O)NCc3ccccc3)c(=O)c2n1`, the Potency is 25.2 µM (active).

As to `C#CCOC(=O)[C@@H](C)Oc1ccc(Oc2ncc(Cl)cc2F)cc1`, the Potency was 31.6 µM (active). On the same count and under the same terms, for `O=C(Nc1ccccc1)OCC(CN1CCCCC1)OC(=O)Nc1ccccc1` (stereo not given) the value was 17.4 µM (active). Consider `CCCCCOC(=O)c1ccc(O)cc1`, for which the Potency is 36 µM (active).

Consider `Cc1ccc2c(ccc3ccccc32)c1`, for which the Potency was 35.7 µM (active). For the molecule `Cc1c(Cn2ccnc2)c2ccccc2n1CCC(=O)O`, the Potency was 3.09 µM (active). Turning to `COc1ccc([C@@H]2Sc3ccccc3N(CCN(C)C)C(=O)[C@@H]2OC(C)=O)cc1`, the “activity change, negative = inhibition” value was -12.7% [at 53 µM] (inactive). The same measure, in the same setting: under `C=CC[N+]1([C@H]2C[C@H]3[C@@H]4CC[C@H]5C[C@H](OC(C)=O)[C@@H](N6CCCCC6)C[C@]5(C)[C@H]4CC[C@]3(C)[C@H]2OC(=O)CC)CCCCC1` stands 1.88% [at 53 µM] (inactive); under `CCCC[C@H]1CN(CC2CCOCC2)C(=O)OC12CCN(C1(C)CCN(C(=O)c3c(C)ncnc3C)CC1)CC2`, -10.7% (inactive). Take `O=C1CCCCCO1`: the “activity change, negative = inhibition” value was -6.71% (inactive). Take `O=S1(=O)c2cccc3cccc(c23)N1CCCN1CCN(c2ccc(F)cc2)CC1`: the “activity change, negative = inhibition” value was 59.4% [at 53 µM] (inactive). On the same count and under the same terms, for `O=C(c1ccc(O)cc1)c1ccc(O)cc1` the value was -44.3% (inactive); for `C[C@@H](C1=C(CCN(C)C)Cc2ccccc21)c1ccccn1`, 7.47% [at 53 µM] (inactive). For `c1ccc(OCc2ccc(CCCN3CCOCC3)cc2)cc1`, the Potency was 38.9 µM (active). For `CCN(CC)CCNC(C(=O)OCCC(C)C)c1ccccc1` (stereo not given), the “activity change, negative = inhibition” value is 8.89% [at 53 µM] (inactive). Take `O=[N+]([O-])c1cc[n+]([O-])cc1`: the Potency was 39.9 µM (active). On the same count and under the same terms, under `CCCCOC(=O)c1ccccc1C(=O)OCC(CC)CCCC` (stereo not given) stands 12.6 µM (active). `CC(C)(C)C1CCCCC1O` (stereo not given): the “activity change, negative = inhibition” value was 9.72% (inactive). With `COc1ccc2[nH]c(S(=O)Cc3ncc(C)c(OC)c3C)nc2n1` (stereo not given), the Potency was 17.4 µM (active).

`CC(=O)c1c(C)c([N+](=O)[O-])c(C(C)(C)C)c([N+](=O)[O-])c1C`: the “activity change, negative = inhibition” value was -27% (inactive). Same read-out and setting: for `O=C(CCN1CCN2CCCC2C1)N1c2ccccc2Sc2ccc(Cl)cc21` (stereo not given) the value was 11.9% [at 23.6 µM] (inactive).
